Laboratory results taken from PubChem BioAssay (NCI).
Compounds without any hit were thinned out: in the full panel of roughly 79,000, 15% have a hit. Active and inactive are the calls of the source. No stated cut-off is given here; in the data, active means growth inhibition above about 70%; inactive means the rest.

Assays:
[1] = NCI Yeast Anticancer Drug Screen. Data for the rad50 strain (AID 155);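 further: 0% = growth of vehicle-only cultures of the same strain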; details: S. cerevisiae rad50 strain growth inhibition; at 50.0 µM; hits give high values
Method in brief: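 Inhibition values express reduced yeast growth in compound-treated cultures relative to vehicle-treated controls.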

[2] = NCI Yeast Anticancer Drug Screen. Data for the mec2-1 strain (AID 157); details: S. cerevisiae mec2-1 strain, at 50.0 µM, hits give high values
Method in brief: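 Each compound was tested on mec2-1 yeast, a strain altered in DNA damage repair or cell cycle control. Growth inhibition is reported relative to vehicle.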

[3] = NCI Yeast Anticancer Drug Screen. Data for the sgs1 mgt1 strain (AID 161);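 further: 0% = growth of cultures given vehicle only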; details: S. cerevisiae sgs1 mgt1 strain, at 50.0 µM, hits give high values
Method in brief: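 Read-out: growth inhibition vs vehicle controls. Cells: mutant yeast strain deficient in DNA damage repair.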

[4] = NCI Yeast Anticancer Drug Screen. Data for the cln2 rad14 strain (AID 165);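 further: 0% = growth equal to vehicle treated cultures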; details: S. cerevisiae cln2 rad14 strain, at 50.0 µM, hits give high values
Method in brief: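 Test compounds were added to cln2 rad14 yeast cultures; inhibition of growth was then determined by comparison with vehicle treatment.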

[5] = NCI Yeast Anticancer Drug Screen. Data for the bub3 strain (AID 167); details: S. cerevisiae bub3 mutant strain, at 50.0 µM, hits give high values
Method in brief: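 Steps: expose the mutant yeast strain to compound; grow alongside vehicle-treated cultures; measure growth; express inhibition against the vehicle cultures.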

[6] = NCI Yeast Anticancer Drug Screen. Data for the mlh1 rad18 strain (AID 175); details: S. cerevisiae mlh1 rad18 strain growth inhibition; at 50.0 µM; hits give high values
Method in brief: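 Inhibition values reflect reduced growth of mutant yeast versus vehicle-treated controls following compound exposure; the mutations affect DNA damage repair.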

Measured: growth inhibition

CC(=O)Cc1ccc(-c2ccccc2)cc1
inactive: [1] 18.4% | [2] 14.8% | [3] 8.3% | [4] -25.4% | [5] 10.3% | [6] 24.6%

CCOC(=O)c1cc(/C=C/c2cccc(Cl)c2)on1
inactive: [1] 57.2% | [2] 27.6% | [3] 25.9% | [4] 26.1% | [5] 8.1% | [6] 47.4%

COc1cc2cc(OC(C)=O)c3cc4c(cc3c2c(OC)c1OC)OCO4
inactive: [1] -18.4% | [2] -10.8% | [3] -16.3% | [4] -5.2% | [5] -21.9% | [6] -25.1%

CC(=O)c1ccc(N=C(C#N)C2=C(O)c3ccccc3C2=O)cc1
inactive: [1] 15.7% | [2] -12.4% | [3] 25.8% | [4] 14.2% | [5] 10.9% | [6] 13.3%

C=CCOC(=O)C(=O)OCC=C
inactive: [1] 18.8% | [2] 30.6% | [3] -25.9% | [4] 1.95% | [5] 5.35% | [6] 14.8%

CC(=O)OCC1=CC2OC(=O)C3=COC(OC4OC(CO)C(O)C(O)C4O)C1C32 (stereo not drawn)
inactive: [1] 11.6% | [2] -3.55% | [3] 10.3% | [4] 13.4% | [5] 16.6% | [6] -51.6%

CCCCCCCCCCCCCC(=O)Oc1ccc[nH]c1=O
inactive: [1] -12.2% | [2] -19.6% | [3] -15.9% | [4] 11% | [5] 0.65% | [6] 0.7%

Nc1nc(N)c2cc(S(=O)(=O)c3cccc(C(F)(F)F)c3)ccc2n1
inactive: [1] 34% | [2] 24.9% | [3] 7.4% | [4] 11.2% | [5] -15.4% | [6] -59.4%

Cc1cc2nc(CO)[nH]c2cc1C
inactive: [1] -2.95% | [2] -40% | [3] -24.2% | [4] 7.55% | [5] -5.65% | [6] 1.8%

C/C(=N\O)C1(O)CCCCC1
inactive: [1] 28.9% | [2] 3.55% | [3] 8% | [4] 13.7% | [5] 7.45% | [6] 15.8%

Nc1ccccc1C(=O)Nc1ccc(Cl)cc1Cl
inactive: [1] -9.1% | [2] -22.4% | [3] 7.4% | [4] 4.85% | [5] 21.9% | [6] 2.35%

S=c1[nH]ccn1-c1ccccc1Cl
inactive: [1] -17.8% | [2] -17.2% | [3] -17.6% | [4] -29.1% | [5] -10.4% | [6] -2.1%

OCc1ccc(-c2ccc(-c3ccc(CO)s3)o2)s1
inactive: [1] 31.1% | [2] 3.55% | [3] 39.9% | [4] 31.9% | [5] 25.3%
active: [6] 90.7%

COc1ccccc1N1CCN(C(=S)Nc2ccccc2)CC1
inactive: [1] 32.3% | [2] -13.8% | [3] 0.8% | [4] -1.05% | [5] -2.7% | [6] 15.3%

COc1ccc(C(O)c2ccccc2)cc1 (stereo not drawn)
inactive: [1] 2.2% | [2] -17.4% | [3] -34.9% | [4] -50.2% | [5] -28.1% | [6] -15.2%

CCOC(=O)C1=C(C)NC(=O)NC1c1cccs1 (stereo not drawn)
inactive: [1] -11.2% | [2] -26.9% | [3] -14.4% | [4] 5.5% | [5] -14.2% | [6] -20.1%

CC(=O)c1ccc2c(ccc3ccccc32)c1
inactive: [1] -13.1% | [2] -16.3% | [3] -12.6% | [4] -14.6% | [5] -5.4% | [6] 3.9%

Nc1ccc(N)c([N+](=O)[O-])c1
inactive: [1] -30.9% | [2] -17.8% | [3] -27.3% | [4] -39% | [5] -14.8% | [6] -15.2%

CCc1nn(Cc2ccccc2)c2nc(C)c(CCc3ccccc3)c(Cl)c12
inactive: [1] -6.85% | [2] -4.6% | [3] -0.45% | [4] 2.6% | [5] 7.35% | [6] -2.75%

O=C(CS)Nc1ccc2ccccc2c1
inactive: [1] 3.5% | [2] -0.85% | [3] 22% | [4] -36.9% | [5] -7.85% | [6] -1.15%

CC(C)COC(=O)COC(=O)OCCOCCOC(=O)OCC(=O)OCC(C)C
inactive: [1] 36.5% | [2] -8.7% | [3] 17.4% | [4] -26.9% | [5] 26.1% | [6] 8.6%

CCN(CC)CCNc1ccc(CO)c2sc3ccccc3c(=O)c12
inactive: [1] -16.1% | [2] -28.1% | [3] -10.8% | [4] 2.6% | [5] -24.1% | [6] -14.4%

CCO/C=C1\SC(=S)N(c2cccc(C)c2)C1=O
inactive: [1] 11.1% | [2] 13.7% | [3] 1.25% | [4] 13.2% | [5] 14.9% | [6] 16.9%

CCc1nc(N)nc(N)c1-c1ccc(Cl)cc1
inactive: [1] -9.9% | [2] 2.9% | [3] -4.45% | [4] -42.5% | [5] -14% | [6] -21.2%

O=C(O)c1cc([N+](=O)[O-])ccc1Cl
inactive: [1] 27.9% | [2] 11.2% | [3] 7.15% | [4] 21% | [5] 21.9% | [6] 34.4%

CCCC1(c2ccccc2)NC(=O)NC1=O (stereo not drawn)
inactive: [1] 5.75% | [2] 0.3% | [3] -6.1% | [4] -81.1% | [5] 7.95% | [6] -13.7%

O=C(O)[C@@H]1[C@H]2C[C@H]3c4[nH]c5ccccc5c4CCN3C[C@@H]2CC[C@@H]1O
inactive: [1] -10.3% | [2] -27% | [3] 9.45% | [4] 6.5% | [5] -20.6% | [6] -19.9%

O=C(Cc1nc2ccc([N+](=O)[O-])cc2nc1CC(=O)c1cccnc1)c1cccnc1
inactive: [1] 14.3% | [2] 10.5% | [3] -1.35% | [4] 15.2% | [5] -3.85% | [6] 9.6%
